Screening results (PubChem BioAssay)
In the library only some 1.1% were active in any assay of this set; here they are far more common.
SARS PLP yeast – blocks SARS-CoV papain-like protease in a yeast assay; S. cerevisiae expressing SARS-CoV PLpro, growth rescue; Potency, µM (series often up to 32.9 µM), for the others: at the top dose activity, positive = growth rescue, most hits filed as activators; 330,000 compounds, 0.19% hits; AID 485353; calls by dose curve; further: 0% is about no effect; nearly all actives have a fitted effect of over 55% in size
LmPK inh – LmPK (Leishmania mexicana) enzyme inhibition | 290,000 compounds, 0.37% hits | Potency, µM (top dose mostly 57.5 µM), for the others: at the top dose activity change, negative = inhibition, hits mostly inhibitors | Q27686 | purified LmPK, Kinase-Glo ATP luminescence, 1 h | AID 1721; further: on the % scale 0 is the no-effect control and ±100 the full control effect
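Screened at intermediate enzyme activity to detect both inhibitors and activators: LmPK at 0.1 nM, with a 0.5 nM enzyme column as activation reference. PEP 0.5 mM, ADP 0.1 mM; ATP detected by luminescence after 1 h.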
RE007 growth inh – less growth of the S. pombe RE007 Vpr strain; AID 651644; 360,000 compounds, 0.21% hits; Potency, µM (series often up to 92.2 µM), without a hit: at the highest dose activity change, negative = less growth, actives largely listed as inhibitors; S. pombe RE007 Vpr strain, BacTiter-Glo ATP luminescence, 24 h; active means well fitted falling curve with a large enough effect; inconclusive means small, poorly fitted or top-dose-only effect; inactive means no such curve, though single readings can be large or run the other way; further: on the % scale 0 is the no-effect control and ±100 the full control effect; nearly all actives have a fitted effect of over 50% in size
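Fission yeast strain RE007, carrying one chromosomally integrated HIV-1 vpr copy, was seeded at OD 0.01 in PMG+AL medium with 23 nL pinned compound. After 24 h at 30 °C and 99% humidity, viability was read by BacTiter-Glo luminescence.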
TbPYK inhibitor – T. brucei pyruvate kinase inhibition. Q57TT1. 410,000 compounds, 0.12% hits. AID 624173. TbPYK enzyme, Kinase-Glo Plus ATP luminescence, 45 min. Potency, µM (doses to about 76.8 µM), for the others: at the highest dose activity, negative = inhibition, actives largely listed as inhibitors; further: on the % scale 0 is the no-effect control and ±100 the full control effect; nearly all actives have a fitted effect of over 50% in size
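Assay buffer: 50 mM TEA pH 7.2, 100 mM KCl, 10 mM MgCl2, 0.05% BSA, 0.01% Tween-20. Pyruvate kinase from T. brucei plus substrate met compound, then ADP (130 uM final). Luminescence was read post 45 min RT.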
Giardia FBPA inh – Giardia lamblia aldolase inhibition; AID 2451; Potency, µM (series often up to 59.6 µM), for the others: top-dose activity, negative = inhibition, hits mostly inhibitors; 290,000 compounds, 0.71% hits; A8B2U2; purified Giardia FBPA; further: on the % scale 0 is the no-effect control and ±100 the full control effect; nearly all actives have a fitted effect of over 55% in size
Target sequence (A8B2U2 whole entry, looked up): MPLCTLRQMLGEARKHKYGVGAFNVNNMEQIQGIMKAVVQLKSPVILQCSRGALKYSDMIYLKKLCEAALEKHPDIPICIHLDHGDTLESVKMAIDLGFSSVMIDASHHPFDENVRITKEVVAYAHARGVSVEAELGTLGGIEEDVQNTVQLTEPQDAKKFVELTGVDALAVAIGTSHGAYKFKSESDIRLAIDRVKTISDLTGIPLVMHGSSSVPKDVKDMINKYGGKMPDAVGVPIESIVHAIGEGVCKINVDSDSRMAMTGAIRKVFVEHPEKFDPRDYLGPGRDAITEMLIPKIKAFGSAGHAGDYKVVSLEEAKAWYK
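Giardia FBPA (40 nM reagent) was preincubated 10 min at RT with compound (up to 57.5 uM final), then substrate plus GAPDH/TPI/NAD/arsenate coupling system with diaphorase/resazurin was added; resorufin fluorescence (525/598 nm) was read after 20 min.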
* = called active by the depositor; ? = inconclusive; / = no result given; [ ] = dose if it differs, or a comment. Unless noted, the call rests on the fitted dose curve; in most records, active means well fitted curve in the direction sought with a large enough effect; inconclusive means small, poorly fitted or top-dose-only effect, or another doubt; inactive means no such curve, though single readings can be large; an effect the other way counts as inactive or inconclusive. Potency means the concentration at half of the fitted maximal effect.

SMILES	SARS PLP yeast	LmPK inh	RE007 growth inh	TbPYK inhibitor	Giardia FBPA inh
COc1ccc(OC)c(-c2noc(N3CCN(c4cccc(C)c4C)CC3)n2)c1	/	/	/	-10%	/
O=C(CCN1CCOCC1)c1ccc2c(c1)OCCO2	-115%	0%	13µM*	6%	-17%
O=C1C(=Cc2ccccc2Cl)CCc2ccccc21	/	/	1%[18.4 µM]	32µM*	/
CCc1nnc(NC(=O)CN2CCN(Cc3cccc(F)c3)CC2)s1	1%	-5%	15%	2%	/
CCCCN(CCCC)C1=C(C(=O)c2ccccc2)N(CC)S(=O)(=O)c2ccccc21	/	/	/	-2%	/
S=c1[nH]nc(-c2ccco2)n1-c1cccc2ccccc12	-3%	7.9µM*	2%	2.8µM*	0%
Cc1ccc(-c2n[nH]c(=S)n2Cc2ccccc2)cc1	4%	13µM*	-5%	?	9%
O=C(NC1CCCCCCC1)c1ccccc1O	-31%	-1%	?	-10%	-5%
OCCN1CCN(C(=S)c2ccc(Cl)c(Cl)c2)CC1	-7%	1%	-6%	?	13µM*
CC(C)=CCc1c(O)ccc(C(=O)Cc2ccccc2)c1O	-17%	3%	35µM*	0%	-6%
C/C(=N\Nc1nc2ccccc2s1)c1cccs1	-80%	-6%	35µM*	-8%	-5%
COc1ccccc1Oc1nc2c(c(=O)n(C)c(=O)n2C)n1Cc1cccc(Br)c1	/	/	/	3%	/
Fc1c(F)c(F)c(N/N=C/c2c[nH]c3ccccc23)c(F)c1F	-104%	-1%	16µM*	-12%	-5%
OC[C@H]1O[C@@H](n2cnc3c2NC=NC[C@@H]3O)C[C@H]1O	/	/	/	0%	/
Cc1ccc(CNC(=O)Cn2ncc3c([nH]c4ccc(C)cc43)c2=O)cc1	/	/	/	-2%	/
N/C(=N\OC(=O)c1ccc(Cl)c(Cl)c1)c1ccccn1	-9%	-29%	-7%	-3%	4%
O=C(CCCN1CCOCC1)c1ccc2c(c1)OCCO2	-3%	-4%	1%	2%	0%
CCN1/C(=C/c2ccc3ccccc3[n+]2CC)C=Cc2ccccc21	-32%	14µM*	22µM*	32µM*	-15%
COc1cc(OC)cc(C(=O)O/N=C(\N)c2ccccn2)c1	-1%	-6%	?	1%	1%
COc1ccccc1N1CCN(C(=O)c2ccc3c(c2)N(Cc2ccccc2)C(=O)c2ccccc2S3(=O)=O)CC1	/	/	/	3%	/
CSCCC(NC(=O)[C@H](Cc1c[nH]c2ccccc12)NC(=O)CNC(=O)[C@H](CCSC)NC(=O)[C@H](Cc1ccc(OS(=O)(=O)O)cc1)NC(=O)[C@@H](N)CC(=O)O)C(=O)N[C@@H](CC(=O)O)C(=O)N[C@@H](Cc1ccccc1)C(N)=O (stereo partly specified)	/	/	/	3%	/
Cc1ccc2c(CC(=O)Nc3cccc(C(F)(F)F)c3)coc2c1	/	/	/	-7%	/
COc1ccc(CCCc2nnc(SCC(=O)Nc3cccc(F)c3C)o2)cc1	/	/	/	-4%	/
CCN(CC)c1ccc(/C=N/NC(=S)NCc2ccccc2)c(O)c1	10µM*	1%	9%	-3%	-19%
COc1ccc(-n2c(-c3ccco3)n[nH]c2=S)cc1	3%	?	-12%	?	2%
SMILES	SARS PLP yeast	LmPK inh	RE007 growth inh	TbPYK inhibitor	Giardia FBPA inh
COc1ccc(/C=C/C(=O)c2ccccn2)cc1	2%	8.9µM*	?	?	?
Cc1ccc(S(=O)(=O)N(Cc2n[nH]c(=S)n2-c2ccccc2)c2cccc(Cl)c2)cc1	-1%	-20%	3%	?	18%
O=C(Nc1ccccc1C(=O)N/N=C/c1ccccc1)c1ccco1	-10%	-3%	-25%	3%	3%
CCOc1ccc(-c2n[nH]c(=S)n2Cc2ccccc2)cc1	11%	?	-3%	?	20%
S=c1[nH]nc(-c2ccc3ccccc3n2)n1-c1ccc2c(c1)OCCO2	3%	8.9µM*	-3%	4.5µM*	13%
CCN1C(=O)CC(N2CCC(C(=O)OC)CC2)C1=O (stereo unspecified)	-9%	-11%	-19%	4%	5%
CCCCN(C)C(=O)c1cc2cc3ccc(OC)cc3nc2s1	-12%	14µM*	?	?	-6%
